target: GATA4; assay: pooled miR-30 sensor sort-seq; sequence = guide strand; details: shRNA

Q: Which sensor-assay potency score (higher = more potent) does the source give for TTTATTCAGGTTCTTGGGCTTC here?
A: -0.422

Q: Which sensor-assay potency score (higher = more potent) does the source give for TTCTGTTGTGTTGTGTTTGTTT here?
A: -0.142

Q: For TTGATGGGACGCATCTCCTCGC, which sensor-assay potency score (higher = more potent) is on record?
A: -0.611

Q: Which sensor-assay potency score (higher = more potent) does the source give for TTCGTGTTGCAGAATCTCTGGC here?
A: 0.947

Q: How did the sensor-assay potency score (higher = more potent) turn out when TAAAACAGAATCTTGGTTCAAA was run?
A: 0.268

Q: Which sensor-assay potency score (higher = more potent) does the source give for TCGTCAAACATATCGAGATTGG here?
A: -0.878

Q: Which sensor-assay potency score (higher = more potent) does the source give for TCGACTTCAAGTTTCTTCCCAG here?
A: 0.0228

Q: TTCCGCATTGCAAGAGGCCTGG was tested. Which sensor-assay potency score (higher = more potent) did it give?
A: -0.334

Q: For TTAGATTTATTCAGGTTCTTGG, which sensor-assay potency score (higher = more potent) is on record?
A: -0.334

Q: Which sensor-assay potency score (higher = more potent) does the source give for TTGGGCTTCCGTTTTCTGGTTT here?
A: -0.283

target: GCKR; assay: as above; details: shRNA

Q: With TTCTTCTCCAGACTGGTGCTGA as the sequence, how does the sensor-assay potency score (higher = more potent) read?
A: -0.0469

Q: TATCATCTGACAGTGGCTGGGG was tested. Which sensor-assay potency score (higher = more potent) did it give?
A: 0.728

Q: Which sensor-assay potency score (higher = more potent) does the source give for TAGCAGTCGAACAATGTTCTCA here?
A: -0.15

Q: With TTCCTTCTCATGTGCAACCTGG as the sequence, how does the sensor-assay potency score (higher = more potent) read?
A: -0.464

Q: For TAGGTCGAGAGCAAGAACTCTC, which sensor-assay potency score (higher = more potent) is on record?
A: -0.283

Q: For TGTCGGAATGTTGAACTCCAGT, which sensor-assay potency score (higher = more potent) is on record?
A: -1.08

Q: With TTTGGTGCTTAGCTCACGCTGG as the sequence, how does the sensor-assay potency score (higher = more potent) read?
A: -0.0787

Q: ATCTGCTTTGTCTAGATCCTGG was tested. Which sensor-assay potency score (higher = more potent) did it give?
A: -0.482

Q: For TAGCTCACGCTGGAACTTCTGG, which sensor-assay potency score (higher = more potent) is on record?
A: -0.719

Q: How did the sensor-assay potency score (higher = more potent) turn out when TTCGCTGTAGAGTCTCTGGTAT was run?
A: 0.0176

Q: Which sensor-assay potency score (higher = more potent) does the source give for TTCTGGTTAAACATGTCACTGT here?
A: 0.368

Q: Which sensor-assay potency score (higher = more potent) does the source give for TTTGTCTAGATCCTGGGTCAGT here?
A: -0.835

target: GDF3; assay: as above; details: shRNA

Q: How did the sensor-assay potency score (higher = more potent) turn out when TGAAGTGAACAGCACCTTGTGG was run?
A: -0.321

Q: How did the sensor-assay potency score (higher = more potent) turn out when TAGAATGACATTGTCATTATTG was run?
A: -1.56

Q: TTACGTAGCATAAGTCTCGGGA was tested. Which sensor-assay potency score (higher = more potent) did it give?
A: 0.238

Q: For TTTACGTAGCATAAGTCTCGGG, which sensor-assay potency score (higher = more potent) is on record?
A: -0.227

Q: With TTTATTAAAAGATTTACCCTAA as the sequence, how does the sensor-assay potency score (higher = more potent) read?
A: 0.196

Q: Which sensor-assay potency score (higher = more potent) does the source give for TTCTTGAAATTGGACTGCCTGG here?
A: -1.06

Q: How did the sensor-assay potency score (higher = more potent) turn out when TAATGTCGTAGAATGACATTGT was run?
A: 0.288

Q: Which sensor-assay potency score (higher = more potent) does the source give for ATCCTTAGCTACATCCAGCAGG here?
A: -0.935

Q: How did the sensor-assay potency score (higher = more potent) turn out when TTTACCCTAAGAACACTCCTTC was run?
A: 0.541

Q: With TTCTTTGACCAGTATCTCCAGG as the sequence, how does the sensor-assay potency score (higher = more potent) read?
A: -0.0651

Q: TAACAGGAAGCTGAAAGCCAAA was tested. Which sensor-assay potency score (higher = more potent) did it give?
A: -1.72

Q: ATTGTCATTATTGTCCTGGTAG was tested. Which sensor-assay potency score (higher = more potent) did it give?
A: 0.032

target: GEMIN6; assay: as above; details: shRNA

Q: For TTCTCTCTTCCAGATCCTCTGG, which sensor-assay potency score (higher = more potent) is on record?
A: -0.645

Q: How did the sensor-assay potency score (higher = more potent) turn out when TTATACTCATTCTTCTCACTGG was run?
A: 0.394

Q: With TTAGGCTGTTCTTTCTCTCTTC as the sequence, how does the sensor-assay potency score (higher = more potent) read?
A: -0.165

Q: With ATTCCGGTCACAGACATGCTGC as the sequence, how does the sensor-assay potency score (higher = more potent) read?
A: -1.04

Q: For TAATCTTGCCATTCTAAGGGGC, which sensor-assay potency score (higher = more potent) is on record?
A: 0.00534

Q: ATAATCTCATTAGAGCTGCTGC was tested. Which sensor-assay potency score (higher = more potent) did it give?
A: -0.457

Reference: the OligoGym collection
